Screening results (PubChem BioAssay)
TIM10 inh: TIM10 yeast growth inhibition; hit rate 1.4% among 330,000; AID 463195; S. cerevisiae TIM10 strain growth, BacTiter-Glo luminescence, 24 h; inhibition, % at 10 µM;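 active = inhibition of 40% or more at the single tested concentration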;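 also: wild-type TIM10 isogenic control strain grown at permissive 25 °C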
tim10-1 inh: growth inhibitors of tim10-1 mutant yeast; S. cerevisiae tim10-1 ts strain growth, BacTiter-Glo, 24 h; inhibition, % at 20 µM; hit rate 2.2% among 330,000; AID 463190;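 active = inhibition of at least 40%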;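 also: mutant grown at 25 °C; 0% = DMSO wells with yeast and 100% = wells holding no yeast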
NALP1 inh: NALP1 inhibition; AID 2071; S. cerevisiae NALP1/ASC/caspase-1 growth, X-gal OD620, 72 h; hit rate 0.61% among 280,000; inhibition, % at 10 µM; in the data active = inhibition mostly above about 24%, no sharp cut-off; inactive = mostly below about 32%
tim23-1 inh: inhibits growth of tim23-1 mutant yeast | S. cerevisiae tim23-1 growth, BacTiter-Glo luminescence, 24 h | inhibition, % at 20 µM | hit rate 1.3% among 330,000 | AID 463212;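 active = growth inhibition of the mutant yeast at or above 50%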;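 also: temperature-sensitive mutant grown at 25 °C; plate controls were DMSO-treated mutant yeast for no effect and medium wells lacking yeast for full effect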
PfHsp90 set2: reduces growth (ATP signal) of yeast expressing P. falciparum Hsp90; hit rate 0.32% among 310,000; inhibition, % at 9.4 µM; S. cerevisiae expressing PfHsp90, BacTiter-Glo ATP, 48 h; yeast lacking PDR1 and PDR3 efflux regulators;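 active = every replicate shows inhibition above about 80%, whatever the replicate mean, limit read from the data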;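 also: 0% = DMSO neutral controls and 100% = 20 µM radicicol positive controls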
NLRP3 yeast inh: NALP3 inhibition in yeast; Yeast reconstituted NLRP3/ASC/caspase-1, beta-gal luminescence, 24 h; inhibition, % at 10 µM; hit rate 0.39% among 330,000;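 active = inhibition of 50% or more; inactive = inhibition below 50%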;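 also: plate controls were induced DMSO wells for no effect and uninduced yeast grown without galactose for full effect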
NALP3 yeast conf: confirmation of NALP3 inhibitors in yeast; yeast expressing human NALP3, luminescence; inhibition, % at 10 µM; hit rate 81% among 1,300; AID 435006; shares compounds with NLRP3 yeast inh; in the data active = inhibition above about 48%
Casp1 ASC ctr: active in yeast caspase-1-ASC counter-screen for NALP3 inhibitors; shares compounds with NLRP3 yeast inh; inhibition, % at 10 µM; hit rate 66% among 1,000; yeast expressing Caspase-1-ASC, luminescence counter screen
NALP3 retest: yeast NALP3 inhibition, confirmed on retest; AID 488794; yeast expressing human NALP3, luminescence read-out; hit rate 53% among 1,000; inhibition, % at 10 µM; shares compounds with NLRP3 yeast inh
tim10-1 conf: confirmation of tim10-1 mutant yeast growth inhibitors; shares compounds with tim10-1 inh; inhibition, % at 20 µM; hit rate 56% among 7,400; S. cerevisiae tim10-1 ts strain growth, BacTiter-Glo, 24 h;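 active = inhibition of yeast growth at or above a set limit in either of two repeat tests at 20 µM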;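 also: tim10-1 mutant grown at permissive 25 °C to find synthetic lethal compounds; 0% = DMSO yeast wells and 100% = medium wells without yeast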
tim10 confirm: TIM10 yeast growth inhibition, confirmed | shares compounds with TIM10 inh | S. cerevisiae tim10 strain growth, BacTiter-Glo luminescence, 24 h | inhibition, % at 10 µM | hit rate 63% among 4,600;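 active = inhibition of yeast growth at or above a set limit in either of two replicates at 10 µM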;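 also: this counterscreen used the strain with wild-type TIM10; 0% = yeast with DMSO and 100% = medium wells lacking yeast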
tim23-1 conf: confirmation of tim23-1 mutant yeast growth inhibitors; shares compounds with tim23-1 inh; S. cerevisiae tim23-1 growth, BacTiter-Glo luminescence, 24 h; inhibition, % at 20 µM; hit rate 83% among 4,400;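 active = inhibition above about 39% in either of two replicate wells at 20 µM, limit read from the data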;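 also: temperature-sensitive tim23-1 mutant grown at 25 °C; 0% = DMSO wells with yeast and 100% = medium wells without yeast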
The depositor's hits bear a star; . = not tested or not shown; + = active, no number. A selection: hits, their analogues and other compounds. The true share with any hit is near 4.1%. Rule as the data show it, unless noted: active = inhibition above about 50%; inactive = the rest.

SMILES	TIM10 inh	tim10-1 inh	NALP1 inh	tim23-1 inh	PfHsp90 set2	NLRP3 yeast inh	NALP3 yeast conf	Casp1 ASC ctr	NALP3 retest	tim10-1 conf	tim23-1 conf	others
N#Cc1ccc(-c2nc3cc(Cl)ccc3c(=O)n2O)cc1	27.7	28.1	41.5*	50.4*	4.3	63.4*	72.3*	50.8*	63.6*	.	55.6*
O=C(NC1CC1)c1ccc(-c2nc3ccccc3s2)s1	52.8*	10.2	-4.8	58.7*	.	60.0*	55.0*	51.5*	48.3	.	67.6*	tim10 confirm=51.2*
O=C(CNC1CCCCC1)Nc1cccc([N+](=O)[O-])c1	0.3	-3.7	.	3.2	0.9	15.1	.	.	.	.	.
O=[N+]([O-])c1ccc(O)c2ncccc12	-1.1	20.5	157.6*	62.2*	109.2*	82.9*	91.6*	98.7*	98.2*	.	34.8
O=C(CCN1CCCCC1)c1ccccc1	4.6	10.3	25.4	20.5	-4.7	0.5	.	.	.	.	.
CCCCOc1cccc(/C=C(\C#N)C(=O)NC2CC2)c1	35.5	87.7*	18.3	89.2*	-4.7	51.1*	54.2*	37.9	32.1	83.0*	84.8*
Cc1cc(OCC(=O)c2cccc(C(F)(F)F)c2)n2cnnc2n1	10.7	6.2	-6.0	5.9	10.9	17.5	.	.	.	.	.
Cc1ccc2c(c1)/C(=C/c1ccc(F)cc1)C(=O)N2	65.6*	58.8*	-4.2	61.6*	-3.9	40.5	.	.	.	71.3*	50.1*	tim10 confirm=77.1*
C=CCSc1nsc(NC(=O)Nc2ccc(F)cc2)n1	66.2*	61.7*	52.3	77.6*	-0.7	55.7*	77.8*	79.4*	81.7*	73.5*	78.0*	tim10 confirm=65.4*
O=c1c2ccccc2nc(-c2ccc(Cl)c(Cl)c2)n1O	62.1*	49.1*	-3.2	79.1*	-16.0	64.5*	42.4	26.0	33.4	29.6*	73.4*	tim10 confirm=54.8*
Cc1nc(SC2CC(=O)N(c3ccccc3)C2=O)nc2c1CCCC2 (stereo not drawn)	28.8	27.4	7.7	24.0	14.9	-1.6	.	.	.	.	.
O=C(Oc1cc(=O)oc2c1c(=O)n1c3c(cccc23)CC1)c1ccccc1	41.2*	11.7	-3.5	57.5*	21.7	64.3*	76.5*	56.3*	62.6*	.	66.5*	tim10 confirm=28.8
N/C(=N\OC(=O)c1cc(-c2ccccc2)nc2ccccc12)c1ccccn1	84.2*	54.3*	6.7	81.3*	7.9	6.3	.	.	.	30.9*	63.4*	tim10 confirm=88.8*
O=C(Nc1ncc(Cc2cccc([N+](=O)[O-])c2)s1)c1ccco1	16.5	1.6	-18.5	2.6	-8.0	35.0	.	.	.	.	.
COc1ccc(C(C(=O)NC2CCCC2)N(Cc2cccnc2)C(=O)c2snc(C(N)=O)c2N)cc1 (stereo not drawn)	0.5	-10.2	11.8	1.4	1.9	14.3	.	.	.	.	.
N#C/C(C(N)=O)=c1/ccc2c(c1)N1C3=C(CCCC3)CC3CCCCC31N=2 (stereo not drawn)	19.2	25.9	7.4	62.9*	.	57.4*	14.5	.	.	.	52.0*
CCC1CCc2c(sc(N)c2C(N)=O)C1 (stereo not drawn)	15.4	21.5	.	19.9	-1.4	6.7	.	.	.	.	.
Cc1ccc(C(=O)c2coc3ccc(O)c(Cl)c23)cc1	2.6	2.2	13.3	49.6	.	37.2	.	.	.	.	.
O=C(Sc1cccc2cccnc12)c1ccccc1Br	53.2*	55.6*	29.3	88.8*	16.5	65.9*	63.7*	.	.	72.0*	67.3*	tim10 confirm=73.8*
O=S1(=O)N=C(N2CCCC2)c2ccccc21	0.1	5.8	20.7	-7.3	-4.8	11.8	.	.	.	.	.
CCN1/C(=C/C=C/c2oc3ccc4ccccc4c3[n+]2CC)Oc2ccc3ccccc3c21	61.7*	54.4*	7.9	68.9*	.	59.3*	61.0*	.	.	56.2*	64.2*	tim10 confirm=68.3*
CC1Oc2ccccc2N(Cc2ccccc2Cl)C1=O (stereo not drawn)	-7.0	24.3	6.2	-1.3	-32.9	-144.4	6.0	.	.	.	.
CCN(Cc1nc(-c2ccccc2)no1)C(=O)c1ccco1	5.0	13.7	-4.4	14.5	-9.6	25.6	.	.	.	.	.
COC(=O)/C(=C1/Oc2cc(C)oc(=O)c2S1)C(F)(F)F	41.2*	57.0*	-10.8	62.1*	-13.3	45.8	.	.	.	38.9*	68.8*	tim10 confirm=41.0*
c1ccc(CSc2nnc(-c3cccs3)n2Cc2ccco2)cc1	22.8	39.5	-9.6	34.1	.	-103.1	-1.6	.	.	.	.
SMILES	TIM10 inh	tim10-1 inh	NALP1 inh	tim23-1 inh	PfHsp90 set2	NLRP3 yeast inh	NALP3 yeast conf	Casp1 ASC ctr	NALP3 retest	tim10-1 conf	tim23-1 conf	others
CC(NC(=O)c1ccccc1Cl)C(=O)OCc1cn2cc(Cl)ccc2n1 (stereo not drawn)	-23.4	-54.4	.	-21.9	2.6	-3.0	.	.	.	.	.
COc1c(O)c(=O)n2c3ccccc3c3ccnc1c32	35.4	35.7	.	61.9*	25.6	76.9*	85.1*	80.3*	82.0*	.	78.3*
Cc1nn(CC(=O)NC2CCS(=O)(=O)C2)c(C)c1[N+](=O)[O-] (stereo not drawn)	-13.1	-13.8	.	-6.5	.	-5.2	.	.	.	.	.
CCCCCCCCCCCCCCCC[N+](C)(C)CCN(Cc1ccc(OC)cc1)c1ncccn1	95.1*	97.2*	.	93.3*	106.2*	52.4*	20.7	.	.	97.8*	95.8*	tim10 confirm=98.7*
COC(=O)C1=C(C)OC(N)=C(C#N)C1c1cccnc1 (stereo not drawn)	13.8	7.8	-0.7	19.9	17.8	23.4	.	.	.	.	.
O=C(NNC(=S)NCc1ccccc1)c1ccc(Br)o1	7.2	4.2	-20.8	13.4	-17.3	17.4	.	.	.	.	.
CCOc1ccc2c(c1)-c1c(ssc1=S)C(C)(C)N2C(=O)CSC1=NCCS1	3.4	13.6	6.9	33.1	-37.5	27.9	.	.	.	.	.
COc1ccc(N(CC(=O)N2CCN(c3ccccc3F)CC2)S(=O)(=O)c2ccc(C)cc2)cc1	13.8	29.6	3.0	21.2	-7.6	17.1	.	.	.	.	.
COc1cccc(F)c1C(C[N+](=O)[O-])c1c(N)n(C)c(=O)n(C)c1=O (stereo not drawn)	45.8*	53.9*	+	82.2*	103.2*	63.6*	43.8	56.1*	32.6	59.5*	82.3*	tim10 confirm=51.6*
Oc1ccc(N=Nc2ccc(Br)cc2)c(O)c1	47.7*	37.2	23.0	68.4*	-11.9	57.9*	73.3*	43.8	35.9	.	2.2	tim10 confirm=63.8*
Cn1c(=O)c(C(=O)NNC(=O)c2ccccc2Br)c(O)c2ccccc21	32.8	6.6	5.7	50.8*	19.4	58.8*	84.0*	53.1*	65.3*	.	35.3
O=C(Nc1cccc(S(=O)(=O)N2CCOCC2)c1)c1ccc2ccccc2n1	22.4	27.0	.	46.3	-17.4	-103.5	-2.5	.	.	.	.
